About 470 (0.14%) of roughly 340,000 compounds were called active. The list comes from a sample in which actives are over-represented; it also holds similar structures and randomly drawn compounds. Unmarked numbers belong to inactive results.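 Rule for the calls: active = mean activation of 30% or more, with every replicate also reaching 30%; inconclusive = mean activation of 30% or more but some replicate falls short; inactive = the rest.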

This note sets out measurements from PubChem BioAssay AID623901 (Broad Institute, 2012).

This assay in a line: small molecules raising miR-122 sensor signal – cell-based, Huh7 psiCHECK-miR122, Renilla luciferase, single point, primary screen (AID 623901).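 Note: 0% = median of neutral control wells and 100% = median of positive control wells; higher luciferase signal means stronger suppression of miR-122 activity.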 The note with it: 48 h, at 12.5 µM, stronger effect = higher value.
Regarding `C[C@@H]1CN([C@@H](C)CO)C(=O)c2cc(-c3ccc(F)cc3)cnc2O[C@@H]1CN(C)Cc1ccc(C(=O)O)cc1`, the activation is 1.12%.

On to `CCCC(=O)Nc1ccc2c(c1)C(=O)N(C)[C@H]1CC[C@@H](CC(=O)NCc3cccc(F)c3)O[C@H]1CO2`, for which the activation is -120%. Consider `COc1ccc(C(=O)N2C[C@@H]3[C@H](c4ccccc42)[C@H](CO)N3Cc2ccc3c(c2)OCO3)cc1`, for which the activation is -247%. For the compound `C[C@@H](O)C#Cc1ccc2c(c1)O[C@@H](CN(C)C)[C@@H](C)CN([C@@H](C)CO)S2(=O)=O`, the activation was -3.26%.

With `C[C@@H]1CN([C@@H](C)CO)S(=O)(=O)c2ccc(C#Cc3ccc(F)cc3)cc2O[C@H]1CN(C)S(C)(=O)=O`, the activation is 0.672%.

Turning to `C[C@H]1CN([C@@H](C)CO)S(=O)(=O)c2ccc(-c3cccc(C#N)c3)cc2O[C@H]1CN(C)C(=O)c1ccccc1`, the activation is 4.92%. In the case of `C[C@H]1CN([C@@H](C)CO)C(=O)c2cc(-c3cccc(F)c3)cnc2O[C@@H]1CN(C)S(C)(=O)=O`, the activation is -3.18%. Turning to `C[C@H](CO)N1C[C@H](C)[C@@H](CN(C)Cc2ccncc2)Oc2ncc(C#CC3CC3)cc2C1=O`, the activation is -22.7%. Take `C[C@@H]1CN([C@H](C)CO)S(=O)(=O)c2ccc(C#Cc3ccccc3F)cc2O[C@@H]1CN(C)C(=O)c1ccc2c(c1)OCO2`: the activation was 48.9% (active). As for `CCC(=O)N1C[C@@H](C)[C@@H](OC)CN(C)C(=O)c2ccc(NC(=O)C3CCCCC3)cc2OC[C@H]1C`, the activation was -2.5%. With `CCC(=O)N1C[C@@H](C)[C@@H](OC)CN(C)C(=O)c2ccc(NC(=O)C3CCCCC3)cc2OC[C@@H]1C` the figure was 0.432%; with `C[C@H](CO)N1C[C@H](C)[C@@H](CN(C)C(=O)C2CCOCC2)Oc2cc(-c3ccc(C(=O)N(C)C)cc3)ccc2S1(=O)=O`, -12.2%; with `Cc1cc(C)cc(NS(=O)(=O)c2ccc(F)cc2)c1`, -117%. `CCC(=O)Nc1ccc2c(c1)OC[C@H](C)N(Cc1ccccc1F)C[C@H](C)[C@@H](OC)CN(C)C2=O`: the activation is 3.89%. Take `CC(C)NC(=O)N(C)C[C@@H]1Oc2ncc(C3=CCCCC3)cc2C(=O)N([C@H](C)CO)C[C@@H]1C`: the activation is 5.61%. Turning to `Cc1ccc(S(=O)(=O)NC2CCCCCC2)cc1`, the activation was -106%. As for `CO[C@H]1CN(C)C(=O)c2ccc(NC(=O)C3CCC3)cc2OC[C@@H](C)NC[C@H]1C`, the activation was 2.77%. Turning to `COCC#Cc1cnc2c(c1)C(=O)N([C@H](C)CO)C[C@H](C)[C@H](CN(C)C(=O)Nc1ccccc1OC)O2`, the activation is 0.317%. For `Cc1ccc(-c2ccc3c(c2)O[C@@H](CN(C)C(=O)NC(C)C)[C@@H](C)CN([C@H](C)CO)S3(=O)=O)cc1`, the activation is -3.11%. For the compound `CCN1CCN(C(c2cccnc2)c2cc(Cl)c3cccnc3c2O)CC1` (stereo not drawn), the activation is 49.7% (active). For the compound `CNC(=O)C[C@@H]1CC[C@H]2[C@H](COc3ccc(NC(=O)c4cccc(OC)c4)cc3C(=O)N2C)O1`, the activation is 50% (active).

For `Cc1ccccc1-c1cnc2c(c1)C(=O)N([C@H](C)CO)C[C@H](C)[C@@H](CN(C)C(=O)c1ccccc1)O2`, the activation is 2.61%. As to `CC(C)C#Cc1ccc2c(c1)O[C@@H](CN(C)C(=O)CN(C)C)[C@@H](C)CN([C@H](C)CO)S2(=O)=O`, the activation is 1.71%. Regarding `CNC[C@@H]1Oc2cc(C#CC3CCCC3)ccc2S(=O)(=O)N([C@@H](C)CO)C[C@@H]1C`, the activation is 32.4% (active).

`O=C(CC(O)(C(F)(F)F)C(F)(F)F)Nc1ccc(Cl)c(Cl)c1`: the activation is 63% (active). Consider `C/C=C/c1ccc2c(c1)O[C@H](CN(C)C(=O)Cc1ccccn1)[C@H](C)CN([C@H](C)CO)S2(=O)=O`, for which the activation was -4.41%.

With `COc1ccc(F)cc1S(=O)(=O)Nc1ccc2c(c1)OCO2`, the activation is -99.7%. With `CCCNC(=O)N(C)C[C@H]1Oc2ncc(C#C[C@@H](C)O)cc2C(=O)N([C@@H](C)CO)C[C@@H]1C` the figure was 7.15%; with `C[C@H](O)C#Cc1ccc2c(c1)O[C@H](CN(C)Cc1cncnc1)[C@H](C)CN([C@@H](C)CO)S2(=O)=O`, -0.322%; with `CS(=O)(=O)N(CC(=O)Nc1ccc(Cl)c(Cl)c1)C1CCCCC1`, -174%. As to `C[C@@H]1CN([C@H](C)CO)C(=O)c2cc(C#CCN(C)C)cnc2O[C@H]1CN(C)C(=O)Cc1ccncc1`, the activation is 2.45%. On to `COc1ccc(CN(C)C[C@@H]2Oc3ccc(NS(=O)(=O)c4ccc(OC)cc4)cc3C(=O)N([C@H](C)CO)C[C@H]2C)cc1`, for which the activation was -2.32%. For the compound `COc1ccccc1NC(=O)N(C)C[C@@H]1Oc2ncc(C#CCC(C)C)cc2C(=O)N([C@@H](C)CO)C[C@@H]1C`, the activation is 3.82%.

For `O=C(CN1CCOCC1)Nc1cc(Cl)ccc1Cl`, the activation was -101%. The value for `C[C@H]1CN([C@@H](C)CO)C(=O)c2cc(C#CC3(O)CCCC3)cnc2O[C@@H]1CN(C)C(=O)Cc1ccccc1` was 0.596%. On to `CNC[C@@H]1Oc2cc(C#CCC3CCCC3)ccc2S(=O)(=O)N([C@H](C)CO)C[C@H]1C`, for which the activation is 14.9%. For the compound `C/C=C/c1ccc2c(c1)O[C@H](CN(C)C(=O)c1ccc3c(c1)OCO3)[C@@H](C)CN([C@H](C)CO)S2(=O)=O`, the activation is -10.3%.

For the compound `COc1cccc2sc(N(CCCN(C)C)C(=O)C(c3ccccc3)c3ccccc3)nc12`, the activation was 74.2% (active). Turning to `C/C=C/c1ccc2c(c1)O[C@@H](CN(C)S(C)(=O)=O)[C@@H](C)CN([C@H](C)CO)S2(=O)=O`, the activation was 3.54%. In the case of `CCOC(=O)c1c(S(=O)(=O)Nc2cccc(Cl)c2)c(C)n(C)c1C`, the activation is -92%. For `O=C(NCCCn1ccnc1)c1cc(-c2ccccc2)on1`, the activation was -98.4%.

For the compound `CCOC(=O)c1c(C)[nH]c(C)c1S(=O)(=O)NCCCc1ccco1`, the activation is -128%. Take `C[C@H](CO)N1C[C@H](C)[C@H](CN(C)Cc2ccccn2)Oc2ncc(C#CCc3ccccc3)cc2C1=O`: the activation was -4.42%. As for `C[C@H]1CN([C@@H](C)CO)S(=O)(=O)c2ccc(C#CCN(C)C)cc2O[C@H]1CN(C)C(=O)CN(C)C`, the activation was 8.35%. With `COCC(=O)N(C)C[C@H]1Oc2cc(Br)ccc2S(=O)(=O)N([C@H](C)CO)C[C@H]1C` the figure was -1.48%. For the compound `CCC(=O)Nc1ccc2c(c1)OC[C@H](C)N(C(=O)c1ccncc1)C[C@H](C)[C@H](OC)CN(C)C2=O`, the activation was -2.72%.

Turning to `COc1cccc(-c2ccc3c(c2)O[C@H](CN(C)C(=O)C2CCOCC2)[C@H](C)CN([C@H](C)CO)S3(=O)=O)c1`, the activation was 40.8% (active). In the case of `CCC(=O)N(C)C[C@@H]1Oc2cc(C#Cc3cccnc3)ccc2S(=O)(=O)N([C@H](C)CO)C[C@@H]1C`, the activation was -5.93%. As to `C[C@@H]1CN([C@@H](C)CO)S(=O)(=O)c2ccc(-c3ccncc3)cc2O[C@@H]1CN(C)C(=O)Nc1ccc(F)cc1`, the activation was -17.3%. Take `CO[C@@H]1CN(C)C(=O)c2ccc(NC(=O)C3CCC3)cc2OC[C@H](C)NC[C@H]1C`: the activation is 1.3%. As for `COc1ccc(/C=C/C(=O)Nc2ccc(C34CC5CC(CC(O)(C5)C3)C4)cc2)cc1OC`, the activation is 56.9% (active).

With `CO[C@H]1CN(C)C(=O)c2ccc(NC(=O)Nc3ccc(F)cc3)cc2OC[C@@H](C)NC[C@H]1C`, the activation is -0.877%. Take `C[C@@H]1CN([C@H](C)CO)S(=O)(=O)c2ccc(-c3cncnc3)cc2O[C@@H]1CN(C)Cc1ccccn1`: the activation was 5.28%. `CCCC(=O)Nc1ccc2c(c1)C(=O)N(C)C[C@H](OC)[C@@H](C)CN[C@H](C)CO2`: the activation was 1.08%.

Consider `COc1ccc(OCCCC(=O)NCCc2ccccc2)cc1`, for which the activation is -223%. For `O=C(NNC(=O)c1ccccc1O)c1ccccc1O`, the activation is -530%. Regarding `C[C@H](CO)N1C[C@H](C)[C@H](CN(C)C(=O)Nc2cccc3ccccc23)Oc2ncc(C#Cc3ccccc3)cc2C1=O`, the activation is 8.08%. `C[C@H](CO)N1C[C@H](C)[C@H](CN(C)S(=O)(=O)c2cccc(F)c2)Oc2ncc(/C=C/c3ccccc3)cc2C1=O`: the activation was -2.26%. Take `C[C@@H]1CN([C@H](C)CO)C(=O)c2cc(-c3ccncc3)cnc2O[C@@H]1CN(C)C(=O)Cc1cccnc1`: the activation is -6.69%. As to `C[C@H](CO)N1C[C@H](C)[C@@H](CN(C)C(=O)Cc2ccncc2)Oc2ncc(C#CCN(C)C)cc2C1=O`, the activation is 3.61%. With `C[C@H]1CN([C@@H](C)CO)S(=O)(=O)c2ccc(-c3ccccc3)cc2O[C@H]1CN(C)C(=O)CC1CC1` the figure was 4.7%. For the compound `O=C(CNCCC1=CCCCC1)Nc1ccccc1N1CCCCCC1`, the activation was 76.7% (active). Consider `CCCN(C)C[C@H]1Oc2ncc(-c3ccccc3OC)cc2C(=O)N([C@H](C)CO)C[C@@H]1C`, for which the activation is 6.19%. The value for `C[C@@H]1CN([C@@H](C)CO)C(=O)c2cc(-c3cncnc3)cnc2O[C@H]1CN(C)Cc1cncnc1` was 9.2%. For the compound `COCC#Cc1cnc2c(c1)C(=O)N([C@@H](C)CO)C[C@@H](C)[C@H](CN(C)C(=O)C1CCOCC1)O2`, the activation was -0.849%.

`CCOc1ccccc1N1CCN(C(=O)c2ccc3[nH]c(C)c(C)c3c2)CC1`: the activation is -100%.

On to `COc1ccc(NC(=O)Nc2ccc3c(c2)OC[C@@H](C)NC[C@@H](C)[C@H](OC)CN(C)C3=O)cc1`, for which the activation was 3.26%.

With `COc1ccc(OC)c(S(=O)(=O)Nc2cccc(-c3ccc4nncn4n3)c2)c1`, the activation is -333%.
